Out of some 5,500 compounds screened, about 2,000 (36%) were called active. Not shown: some 18% with an inconclusive outcome. Cut-off read from the data, not from the text of the source: active = normalized growth mostly below about 0.91 (no sharp cut-off); inconclusive = no clear call, values can overlap the other calls; inactive = mostly above about 0.92. This is one part of the list.
Test: chemical genetic growth profiling, strain panel (AID 1159580);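 note: tested at 20 µM; growth read once vehicle control cultures reached saturation at 30 °C; 1 = growth at the plate median or of vehicle wells; lower values mean less growth of the strain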
Settings: growth OD

Measured: normalized growth

Nc1ccc(N=Nc2ccccc2)c(N)n1
inactive: S. cerevisiae deletion strains, locus YJR075W, strain HOC1, hits give low values 0.991 | S. cerevisiae deletion strains, locus YKL009W, strain mrt4, hits give low values 0.933 | S. cerevisiae deletion strains, locus YKL068W, hits give low values 1.02 | S. cerevisiae deletion strains, locus YKL085W, strain MDH1 (second series), hits give low values 1.01 | S. cerevisiae deletion strains, locus YKL085W, strain MDH1, hits give low values 1.01 | S. cerevisiae deletion strains, locus YKL190W, strain CNB1, hits give low values 1 | S. cerevisiae deletion strains, locus YKR026C, strain gcn3, hits give low values 0.969 | S. cerevisiae deletion strains, locus YKR091W, strain srl3, hits give low values 0.959 | S. cerevisiae deletion strains, locus YLR058C, strain SHM2, hits give low values 1 | S. cerevisiae deletion strains, locus YLR102C, strain apc9, hits give low values 1.02 | S. cerevisiae deletion strains, locus YLR113W, strain HOG1, hits give low values 0.997 | S. cerevisiae deletion strains, locus YLR268W, strain sec22, hits give low values 0.982 | S. cerevisiae deletion strains, locus YLR330W, strain CHS5, hits give low values 0.992 | S. cerevisiae deletion strains, locus YLR342W, strain FKS1 (second series), hits give low values 0.916 | S. cerevisiae deletion strains, locus YLR357W, strain rsc2, hits give low values 1.04 | S. cerevisiae deletion strains, locus YLR370C, strain arc18, hits give low values 0.946 | S. cerevisiae deletion strains, locus YLR371W, strain rom2, hits give low values 1.03 | S. cerevisiae deletion strains, locus YLR384C, strain iki3, hits give low values 0.972 | S. cerevisiae deletion strains, locus YLR418C, strain cdc73, hits give low values 0.881 | S. cerevisiae deletion strains, locus YML016C, strain PPZ1, hits give low values 0.987 | S. cerevisiae deletion strains, locus YML032C, strain rad52, hits give low values 0.938 | S. cerevisiae deletion strains, locus YML124C, strain tub3, hits give low values 1.02 | S. cerevisiae deletion strains, locus YMR078C, strain ctf18, hits give low values 1.01 | S. cerevisiae deletion strains, locus YMR125W, strain sto1, hits give low values 0.962 | S. cerevisiae deletion strains, locus YMR129W, hits give low values 0.978 | S. cerevisiae deletion strains, locus YMR223W, strain ubp8, hits give low values 0.92 | S. cerevisiae deletion strains, locus YMR231W, strain pep5, hits give low values 0.971 | S. cerevisiae deletion strains, locus YMR263W, strain SAP30, hits give low values 0.927 | S. cerevisiae deletion strains, locus YMR307W, strain GAS1, hits give low values 1.21 | S. cerevisiae deletion strains, locus YNL067W, strain RPL9B, hits give low values 0.922 | S. cerevisiae deletion strains, locus YNL128W, strain TEP1, hits give low values 0.966 | S. cerevisiae deletion strains, locus YNL153C, strain GIM3, hits give low values 0.975 | S. cerevisiae deletion strains, locus YNL183C, strain NPR1, hits give low values 0.934 | S. cerevisiae deletion strains, locus YNL233W, strain BNI4, hits give low values 0.937 | S. cerevisiae deletion strains, locus YNL250W, strain rad50, hits give low values 1.02 | S. cerevisiae deletion strains, locus YNL271C, strain bni1, hits give low values 0.995 | S. cerevisiae deletion strains, locus YNL298W, strain CLA4, hits give low values 0.928 | S. cerevisiae deletion strains, locus YNL322C, strain KRE1 (second series), hits give low values 1.03 | S. cerevisiae deletion strains, locus YNL322C, strain KRE1, hits give low values 1.01 | S. cerevisiae deletion strains, locus YNR049C, strain mso1, hits give low values 0.965 | S. cerevisiae deletion strains, locus YNR052C, strain pop2, hits give low values 0.936 | S. cerevisiae deletion strains, locus YOL012C, strain htz1 1.24 | S. cerevisiae deletion strains, locus YOL147C, strain pex11, hits give low values 0.982 | S. cerevisiae deletion strains, locus YOR061W, strain CKA2, hits give low values 0.995 | S. cerevisiae deletion strains, locus YOR069W, strain VPS5, hits give low values 0.998 | S. cerevisiae deletion strains, locus YOR080W, strain dia2, hits give low values 0.967 | S. cerevisiae deletion strains, locus YOR136W, strain idh2, hits give low values 1.01 | S. cerevisiae deletion strains, locus YOR144C, strain elg1, hits give low values 1.01 | S. cerevisiae deletion strains, locus YOR184W, strain ser1, hits give low values 1.02 | S. cerevisiae deletion strains, locus YOR231W, strain MKK1, hits give low values 0.942 | S. cerevisiae deletion strains, locus YOR316C, strain cot1, hits give low values 1.02 | S. cerevisiae deletion strains, locus YPL055C, strain LGE1, hits give low values 0.934 | S. cerevisiae deletion strains, locus YPL106C, strain sse1, hits give low values 0.978 | S. cerevisiae deletion strains, locus YPL241C, strain CIN2, hits give low values 0.998 | S. cerevisiae deletion strains, locus YPL256C, strain CLN2, hits give low values 0.962 | S. cerevisiae deletion strains, locus YPR119W, strain clb2, hits give low values 1.02 | S. cerevisiae deletion strains, locus YPR141C, strain kar3, hits give low values 1.04 | S. cerevisiae deletion strains, locus YPR163C, strain tif3, hits give low values 0.952 | S. cerevisiae deletion strains, locus YPR167C, strain met16, hits give low values 1.02 | S. cerevisiae deletion strains, strain wtn01, hits give low values 0.964 | S. cerevisiae strains, strain wild type, hits give low values 0.987
active: S. cerevisiae deletion strains, locus YKL160W, strain elf1, hits give low values 0.772 | S. cerevisiae deletion strains, locus YKR001C, strain vps1, hits give low values 0.885 | S. cerevisiae deletion strains, locus YLL001W, strain dnm1, hits give low values 0.8 | S. cerevisiae deletion strains, locus YLL026W, hits give low values 0.825 | S. cerevisiae deletion strains, locus YLL041C, strain sdh2, hits give low values 0.896 | S. cerevisiae deletion strains, locus YLR027C, strain aat2, hits give low values 0.802 | S. cerevisiae deletion strains, locus YLR039C, strain RIC1, hits give low values 0.596 | S. cerevisiae deletion strains, locus YLR221C, strain rsa3, hits give low values 0.7 | S. cerevisiae deletion strains, locus YLR258W, strain gsy2, hits give low values 0.771 | S. cerevisiae deletion strains, locus YLR262C, strain YPT6 (second series), hits give low values 0.351 | S. cerevisiae deletion strains, locus YLR262C, strain YPT6, hits give low values 0.574 | S. cerevisiae deletion strains, locus YLR320W, strain mms22, hits give low values 0.429 | S. cerevisiae deletion strains, locus YLR342W, strain FKS1, hits give low values 0.861 | S. cerevisiae deletion strains, locus YML120C, strain ndi1, hits give low values 0.79 | S. cerevisiae deletion strains, locus YMR058W, strain fet3, hits give low values 0.716 | S. cerevisiae deletion strains, locus YMR205C, strain PFK2, hits give low values 0.568 | S. cerevisiae deletion strains, locus YNL071W, strain lat1, hits give low values 0.261 | S. cerevisiae deletion strains, locus YNL209W, strain ssb2, hits give low values 0.791 | S. cerevisiae deletion strains, locus YNL248C, strain rpa49, hits give low values 0.814 | S. cerevisiae deletion strains, locus YNL307C, strain MCK1, hits give low values 0.798 | S. cerevisiae deletion strains, locus YOL006C, strain TOP1, hits give low values 0.332 | S. cerevisiae deletion strains, locus YOR001W, strain rrp6, hits give low values 0.753 | S. cerevisiae deletion strains, locus YOR070C, strain gyp1, hits give low values 0.774 | S. cerevisiae deletion strains, locus YOR083W, strain WHI5, hits give low values 0.784 | S. cerevisiae deletion strains, locus YOR106W, strain vam3, hits give low values 0.563 | S. cerevisiae deletion strains, locus YOR265W, strain rbl2, hits give low values 0.903 | S. cerevisiae deletion strains, locus YOR270C, strain vph1, hits give low values 0.243 | S. cerevisiae deletion strains, locus YOR290C, strain snf2, hits give low values 0.782 | S. cerevisiae deletion strains, locus YPL051W, strain arl3, hits give low values 0.554 | S. cerevisiae deletion strains, locus YPL078C, strain atp4, hits give low values 0.741 | S. cerevisiae deletion strains, locus YPL240C, strain hsp82, hits give low values 0.849

Source: PubChem BioAssay AID1159580 (chemical genetic matrix, 2015)
